Source: PubChem BioAssay (NCI)
About 83,000 compounds went through this panel and 20% of them were active in at least one assay; those are over-represented in the sample as a whole.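 Interpretation: 100, growth as untreated; towards 0, rising growth inhibition; 0, no net growth; 0 to -100, cell death. Compounds scoring below 10 were considered active.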 Active and inactive are the calls of the source.

Key:
Assay in all cases: NCI-60 one-dose screen, 48 h (100 = growth as untreated, 0 = no growth, -100 = all killed)
Settings in all cases: 10 µM
[1] = test system: DU-145 prostate
[2] = test system: K-562 leukemia
[3] = test system: MALME-3M melanoma
[4] = test system: MDA-MB-231 breast
[5] = test system: RXF 393 renal
[6] = test system: SF-268 CNS
[7] = test system: SF-295 CNS
[8] = test system: SF-539 CNS
[9] = test system: UACC-257 melanoma
[10] = test system: M14 melanoma
[11] = test system: HCT-15 colon
[12] = test system: HT29 colon
[13] = test system: SNB-75 CNS
[14] = test system: SNB-19 CNS
[15] = test system: PC-3 prostate
[16] = test system: SK-MEL-5 melanoma
[17] = test system: SK-MEL-28 melanoma
[18] = test system: U251 CNS
[19] = test system: UACC-62 melanoma
[20] = test system: LOX IMVI melanoma

Measured: growth

Cc1cccc(N=Cc2ccccc2O)c1C
inactive: [1] 126% | [2] 98.3% | [3] 91.7% | [4] 102% | [5] 110% | [6] 116% | [7] 106% | [8] 102% | [9] 94.6% | [10] 105% | [11] 108% | [12] 97.7% | [13] 97.3% | [14] 90.5% | [15] 94.6% | [16] 103% | [17] 106%

COc1cc(/C=C/c2cc(/C=C/c3ccc(O)c(OC)c3)nc(N)n2)ccc1O
active: [2] 5.49% | [3] -28.9% | [4] 3.39% | [5] -63.9% | [6] 3.56% | [7] -5.25% | [9] -1.9% | [10] -26.1% | [12] -76.2% | [13] 5.5% | [18] 2.97% | [16] -18.4% | [19] -57.7% | [20] -16.1% | [17] 9.55%
inactive: [1] 13% | [8] 11.9% | [14] 23.2% | [15] 13%

N=C1S/C(=C/c2ccc(-c3ccc4c(c3)C(=O)NC4=O)o2)C(=O)N1c1ccc(Br)cc1
active: [5] -28.5% | [13] -3.31% | [15] -2.15% | [17] -19.1%
inactive: [1] 27.8% | [2] 21.5% | [3] 18.3% | [4] 46.5% | [6] 39.3% | [7] 22.1% | [8] 87.8% | [9] 47.7% | [10] 36.7% | [11] 47.1% | [12] 21.9% | [14] 106% | [16] 65.5% | [19] 31.8%

O=C(/C=C/c1cccc(B(O)O)c1)c1cccc(B(O)O)c1
active: [1] -69.4% | [4] -9.31% | [5] -86.7% | [6] -28.5% | [7] -14.6% | [8] -30.8% | [9] -11% | [10] -56.3% | [11] -40.4% | [12] -46.5% | [20] -85.6% | [17] -21.4%
inactive: [2] 11.5% | [3] 26.4% | [13] 45.3% | [14] 43.9% | [16] 22.1%

CCN(CC)CCOc1cccc2c1C(=O)c1ccccc1C2=O
inactive: [1] 100% | [2] 93.8% | [3] 115% | [4] 85.7% | [5] 79.9% | [6] 94.2% | [7] 96.8% | [8] 99.7% | [9] 94.4% | [10] 94.4% | [12] 80.6% | [13] 86.4% | [14] 92.1% | [18] 93.4% | [15] 83.5% | [16] 93.7% | [19] 95.2% | [20] 84.1%

COc1ccc(Nc2cnc3cc(NS(=O)(=O)c4ccc(C)cc4)ccc3n2)cc1
inactive: [1] 102% | [2] 24.2% | [3] 74.1% | [4] 67.6% | [5] 100% | [6] 88.1% | [7] 75% | [8] 80.9% | [9] 73.3% | [10] 75.8% | [12] 45.1% | [13] 61.7% | [14] 83% | [18] 77.9% | [15] 101% | [16] 77.4% | [19] 65.3% | [20] 87% | [17] 81.1%

Nc1ccc(/C=N/Nc2ccnc3c(O)cccc23)c2cccnc12
active: [2] 0.593% | [4] 0.678% | [18] 4.7% | [20] -72.9%
inactive: [1] 37.4% | [3] 101% | [5] 55.8% | [6] 43.5% | [7] 84.8% | [8] 67.7% | [9] 105% | [10] 53.8% | [12] 56.8% | [13] 69.9% | [14] 72.7% | [15] 34.8% | [16] 82.3% | [19] 95.2%

COc1ccc(-c2nn(-c3cccc(Cl)c3)cc2-c2cc(-c3ccccc3)nc(N)n2)cc1
active: [2] -3.82% | [20] -84.1%
inactive: [1] 95.1% | [3] 52.1% | [4] 35.1% | [5] 56.2% | [6] 65.7% | [7] 55% | [8] 89% | [9] 81.1% | [10] 52.6% | [11] 44.5% | [12] 19.5% | [13] 89.9% | [14] 75.2% | [15] 40% | [16] 73.3% | [19] 74.3% | [17] 83.8%

CC(C)(C)c1ccc(S(=O)(=O)N[C@H]2CC[C@H]3[C@@H]4CCc5cc(OS(=O)(=O)O)ccc5[C@H]4CC[C@]23C)cc1
inactive: [1] 63.3% | [2] 22% | [3] 41.8% | [4] 26.4% | [6] 51.2% | [7] 44.7% | [8] 82.4% | [9] 68.2% | [10] 54.2% | [11] 35.4% | [13] 61.6% | [14] 92.3% | [15] 27.5% | [16] 52.5% | [19] 62% | [17] 77.5%
active: [5] 9.08%

Cc1nn(-c2ccc(-c3ccc(OC(F)(F)F)cc3)cc2)c2nc(Cc3ccccc3)nc(N)c12
inactive: [1] 75.5% | [2] 63.7% | [3] 83.8% | [4] 48.3% | [5] 77.9% | [6] 54.3% | [7] 47.7% | [8] 80.3% | [9] 78.8% | [10] 69% | [12] 59.6% | [13] 34.9% | [14] 39.3% | [18] 20.7% | [15] 64.4% | [16] 87.7% | [19] 85.6% | [20] 31% | [17] 103%

O=[N+]([O-])c1cccc(/C=N/NC(=S)NC23CC4CC(CC(C4)C2)C3)c1
inactive: [1] 83.9% | [2] 89.2% | [3] 60.1% | [4] 70.2% | [5] 75.9% | [6] 77.8% | [7] 73.3% | [8] 92.3% | [9] 76.4% | [10] 89% | [12] 88.7% | [13] 17.9% | [14] 80.6% | [18] 68.1% | [15] 75.9% | [16] 85.7% | [19] 84.3% | [20] 76.4% | [17] 85.4%

CCN(CC)CCCOc1cccc2c1C(=O)c1cccc(OCCCN(CC)CC)c1C2=O
inactive: [1] 38.4% | [2] 16.1% | [3] 39.9% | [4] 35.5% | [5] 31.2% | [6] 44.3% | [7] 45.2% | [8] 40.2% | [9] 47.9% | [10] 48.1% | [12] 11% | [13] 52.6% | [14] 34.1% | [18] 31.2% | [15] 33.2% | [16] 46.6% | [19] 53% | [20] 16.9% | [17] 61.2%

Oc1ccc(-c2[nH]c3ccccc3c2-c2nc3ccccc3o2)cc1
inactive: [1] 78.6% | [2] 19.2% | [3] 65% | [4] 48.7% | [5] 91.6% | [6] 69.8% | [7] 72.1% | [8] 82.7% | [9] 112% | [10] 25.1% | [12] 27.8% | [13] 52.3% | [14] 89.6% | [18] 60.9% | [15] 57.4% | [16] 43.4% | [19] 59.6% | [20] 34.6% | [17] 58%

OCC1OC(n2cnc3c(NCc4ccco4)ncnc32)C(O)C1O (centres undefined)
inactive: [2] 33% | [3] 65.5% | [6] 44.6% | [7] 26.5% | [8] 21.7% | [9] 86.4% | [10] 31.2% | [12] 23.3% | [13] 14.7% | [14] 28.5% | [18] 43.7% | [15] 22% | [16] 23.7% | [19] 32.5% | [17] 68.1%
active: [1] 4.25% | [4] -5.65% | [5] -13.7% | [20] -63.7%

CN(C)CCC1(c2ccccc2)CCN(C)C1=O (centres undefined)
inactive: [1] 107% | [2] 95.2% | [3] 94.8% | [4] 114% | [5] 96.1% | [6] 99.9% | [7] 104% | [8] 103% | [9] 104% | [10] 108% | [11] 102% | [12] 106% | [13] 95.8% | [14] 105% | [16] 96.1% | [19] 105% | [20] 102% | [17] 103%

NNC(=O)Oc1c(Cl)cc(Cl)cc1[N+](=O)[O-]
inactive: [1] 103% | [2] 102% | [3] 94.4% | [4] 113% | [5] 113% | [6] 102% | [7] 103% | [8] 105% | [9] 104% | [10] 101% | [12] 100% | [13] 106% | [14] 106% | [18] 97.5% | [15] 107% | [16] 103% | [19] 104% | [20] 98% | [17] 108%
